PLAP activator: activators of human placental alkaline phosphatase; activation fold at 20 µM; AID 696; 1.2% of 96,000 active; purified PLAP enzyme, luminescent substrate read-out; hits give high values; in the data active = activation fold above about 2
Cav3 T inh: blocks human Cav3.2 T-type calcium channel. O95180. Cav3.2-expressing cells, Fluo-4 calcium fluorescence FDSS; hits give low values. B-score at 10 µM. 4% of 100,000 active. AID 449739;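 active = single-dose well whose peak fluorescence ratio is a statistical outlier from its plate by either plate-standardised score or position-corrected B-score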
PostGolgi ctrl: growth of the yeast control strain, post-Golgi counter-screen | efflux-deficient yeast background strain, growth absorbance A615, 16 h | inhibition, % at 10 µM | 5% of 98,000 active | AID 738
D1 allo mod: allosterically modulates the human D1 dopamine receptor; P21728; HEK293 D1, CRE-luciferase, dopamine EC30 potentiation; actives deviate in either direction; B-score at 10 µM; 5.9% of 58,000 active;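 active = luminescence count or its row- and column-corrected plate score outside the 99.7% band of the plate's sample wells, on either side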
PostGolgi yeast: growth inhibition of a yeast mutant, post-Golgi transport screen | 0.9% of 98,000 active | inhibition, % at 10 µM | post-Golgi transport phenotypic cell assay | AID 739;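 note: yeast cells grown in 1536-well plates; yeast grown about 18 h at 30C before absorbance read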
hDAT+cocaine: modulates human dopamine transporter uptake under cocaine; B-score at 10 µM; Q01959; LLC-PK1 hDAT cells, [14C]-dopamine uptake with cocaine IC80; actives deviate in either direction; 1.3% of 110,000 active;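 active = Z score or B-score, a plate-position-corrected score, falls beyond the plate's 99.7% confidence bounds, in either direction; inactive = both scores lie inside the 99.7% bounds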;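 note: scored against the spread of the other compound wells on the same plate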
Numbers without * were called inactive; . = no result shown. This is a sample that favours compounds with a hit; in the whole collection about 12% have one here. Cut-off read from the data, not from the text of the source, unless noted: active = inhibition above about 30%; inactive = the rest.

SMILES	PLAP activator	Cav3 T inh	PostGolgi ctrl	D1 allo mod	PostGolgi yeast	hDAT+cocaine
CC(C(=O)NC1CCCC1)N(C(=O)CS(=O)CC(=O)Nc1ccc(F)cc1)c1ccc2c(c1)OCCO2 (stereo not drawn)	1.4	0.644	2.5	.	17.4	0.197
O=C(Nc1ccc(S(=O)(=O)N2CCCCCC2)cc1)c1ccc(Br)o1	1	-3.15*	12.8	0.825	-1.2	0.00788
Cc1cc(C(F)F)n2nc(C(=O)Nc3cccnc3Cl)nc2n1	1.2	-0.0886	6.8	.	10.5	1.35
O=S(=O)(NCC1CCCO1)c1ccc2c(c1)OCCO2 (stereo not drawn)	0.9	0.484	-3.2	0.0458	1.6	0.146
CCc1nc(SCC(=O)NNC(=O)C2CCCCC2)c2ccccc2n1	1.7	0.305	-7.9	.	4.4	-0.0107
COc1ccc(C)cc1NC(=O)CN1CCN(c2ccccc2F)CC1	1.4	.	37.9*	1.16	-0.3	0.135
COc1ccc(Cn2nnnc2C(c2ccc(N(C)C)cc2)N2CCC(C)CC2)cc1 (stereo not drawn)	1.1	-4.5	-5.1	0.731	-4.5	2*
CCOC(=O)N1CCN(S(=O)(=O)c2ccc(C)cc2)C1c1ccccc1 (stereo not drawn)	1.5	-4.1*	10.6	-2.74	-5.2	0.121
CCc1[nH]c(=O)c(C#N)c2c1COC(C)(C)C2	1.1	0.133	16.8	.	-3.6	-0.474
Cc1cc(N2C(=O)C3CC=CC(C)C3C2=O)no1 (stereo not drawn)	.	0.301	.	.	.	-9.36*
COc1ccc(/C=C(/C(=O)Nc2ccccc2C(=O)N2CCCC2)c2ccccc2)cc1	1.5	-2.51	35.6*	.	2.4	0.939
Cc1ccc(NC(=O)C2=C(O)c3ccccc3N(C)S2(=O)=O)cc1	1.2	-0.856	6.5	.	3.2	2.2
Cc1nn(-c2ccc(C(=O)Nc3nnc(C4CC4)s3)cc2)c(C)c1Cl	1.1	0.165	-3.2	-1.25	-13.2	-0.541
c1ccc(-c2nc3cc(Oc4ccc5oc(-c6ccccn6)nc5c4)ccc3o2)nc1	.	.	.	-0.606	.	.
c1cnc2c(OCc3nc4ccccc4[nH]3)cccc2c1	2.1*	1.09	-7.0	-1.61	0.5	1.38
CN(C(=O)COC(=O)c1ccc2c(c1)OCO2)C1CCS(=O)(=O)C1 (stereo not drawn)	1	-0.437	6.0	0.852	5.8	-0.626
Cc1sc2ncnc(SCC(=O)NCC(C)C)c2c1C	0.9	1.11	4.6	.	-1.4	-0.0768
CSc1nc2ccc(S(=O)(=O)N3CCCCC3)cc2s1	0.8	-0.522	3.2	.	-0.9	-0.108
Cc1occc1-c1nnc(SCC(=O)Nc2nccs2)n1Cc1ccco1	1.1	-0.916	35.5*	0.256	-4.0	0.82
Cc1nc(NC(=O)c2ccccc2)sc1C1(C)CC(c2ccc(OC(F)(F)F)cc2)=NO1 (stereo not drawn)	.	-1.4	.	.	.	-0.308
O=C(COc1ccc(Cl)cc1Cl)N1CCCN(C(=O)COc2ccc(Cl)cc2Cl)CC1	1.5	-4.58*	74.9*	.	-4.7	1.45
CCN(CC)S(=O)(=O)c1ccc(-n2cnnn2)c(C)c1	1.2	0.0656	3.1	.	16.4	-0.704
O=C(Nc1ccccc1)N1CCN(c2ccc(F)cc2)CC1	.	0.73	.	.	.	1.08
Cc1cc(N=Cc2c(O)n(-c3ccc4c(c3)OCO4)c(=O)c3ccccc23)ccn1	1.3	0.039	30.1*	-0.809	-0.3	-0.704
O=C(NCc1ccc2c(c1)OCO2)C1CCC(CNS(=O)(=O)c2ccccc2)CC1 (stereo not drawn)	.	-3.83*	1.4	-1.37	9.0	-1.66
SMILES	PLAP activator	Cav3 T inh	PostGolgi ctrl	D1 allo mod	PostGolgi yeast	hDAT+cocaine
O=C(NCc1ccc(F)cc1)C1CCC(=O)N1C1CCCCC1 (stereo not drawn)	1	0.00185	34.7*	-0.637	-3.3	-0.716
CCOc1ccc(CCNC(=O)C2CCC(=O)N2C2CCCCC2)cc1OCC (stereo not drawn)	1.2	1.35	36.4*	0.647	-2.8	-0.791
CCn1c(CSc2nc3ccccc3s2)nc2ccccc21	1.2	-5.67*	10.8	0.00612	-4.7	0.101
Cc1ccc2cc(CN(Cc3ccco3)C(=O)C3CCCCC3)c(=O)[nH]c2c1C	1	-1.49	35.2*	0.392	13.2	0.737
Cc1ccc(C)c(NC(=O)c2ncn[nH]2)c1	1	-4.2*	-1.8	.	3.5	-0.664
COCCOc1cc(Nc2nnc(C(F)(F)F)s2)c(Cl)cc1Cl	1.3	-1.79	32.3*	.	20.7	0.119
